Assay outcomes (PubChem)
NALP1 inh = NALP1 inhibition. actives 0.61% (n = 280,000). inhibition, % at 10 µM. S. cerevisiae NALP1/ASC/caspase-1 growth, X-gal OD620, 72 h. AID 2071; in the data active = inhibition mostly above about 24%, no sharp cut-off; inactive = mostly below about 32%
PfHsp90 yeast 2 = growth inhibition of yeast expressing Plasmodium Hsp90; S. cerevisiae expressing PfHsp90, BacTiter-Glo ATP, 48 h; yeast lacking PDR1 and PDR3 efflux regulators; inhibition, % at 9.4 µM; actives 0.32% (n = 310,000);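 active = every replicate shows inhibition above about 80%, whatever the replicate mean, limit read from the data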;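 also: 0% = DMSO neutral controls and 100% = 20 µM radicicol positive controls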
NALP3 yeast inh = blocks the NALP3 inflammasome reconstituted in yeast | inhibition, % at 10 µM | Yeast reconstituted NLRP3/ASC/caspase-1, beta-gal luminescence, 24 h | actives 0.39% (n = 330,000) | AID 2825;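 active = inhibition of 50% or more; inactive = inhibition below 50%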;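 also: plate controls were induced DMSO wells for no effect and uninduced yeast grown without galactose for full effect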
tim10-1 inh = tim10-1 yeast growth inhibition | S. cerevisiae tim10-1 ts strain growth, BacTiter-Glo, 24 h | inhibition, % at 20 µM | actives 2.2% (n = 330,000) | AID 463190;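 active = inhibition of at least 40%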;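 also: mutant grown at 25 °C; 0% = DMSO wells with yeast and 100% = wells holding no yeast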
tim23-1 inh = growth inhibitors of tim23-1 mutant yeast; inhibition, % at 20 µM; S. cerevisiae tim23-1 growth, BacTiter-Glo luminescence, 24 h; actives 1.3% (n = 330,000);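 active = growth inhibition of the mutant yeast at or above 50%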;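 also: temperature-sensitive mutant grown at 25 °C; plate controls were DMSO-treated mutant yeast for no effect and medium wells lacking yeast for full effect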
TIM10 inh = inhibits growth of TIM10 yeast strain; inhibition, % at 10 µM; actives 1.4% (n = 330,000); S. cerevisiae TIM10 strain growth, BacTiter-Glo luminescence, 24 h;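 active = inhibition of 40% or more at the single tested concentration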;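 also: wild-type TIM10 isogenic control strain grown at permissive 25 °C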
tim10-1 confirm = tim10-1 yeast growth inhibition, confirmed; shares compounds with tim10-1 inh; S. cerevisiae tim10-1 ts strain growth, BacTiter-Glo, 24 h; inhibition, % at 20 µM; actives 56% (n = 7,400); AID 463213;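 active = inhibition of yeast growth at or above a set limit in either of two repeat tests at 20 µM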;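 also: tim10-1 mutant grown at permissive 25 °C to find synthetic lethal compounds; 0% = DMSO yeast wells and 100% = medium wells without yeast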
Numbers without * were called inactive; · = no result shown. Shown are actives, neighbours in structure and some others; about 4.2% of the full set was active somewhere.

SMILES	NALP1 inh	PfHsp90 yeast 2	NALP3 yeast inh	tim10-1 inh	tim23-1 inh	TIM10 inh	tim10-1 confirm
CCSC(=O)CCCCCCCCCCCO	6	12	49	40*	26	15	36*
C=C(C)C1Cc2c(C)nn(-c3nc(C)cc(C)n3)c2C1 (centres undefined)	13	-98	-9	42*	24	11	23
CCc1cccc(CC)c1NC(=O)C1CCN(C(=O)c2ccco2)CC1	10	21	25	-17	3	7	·
Cc1cc(C(=O)NNC(=S)NCc2ccco2)n(C)n1	-7	-3	20	-5	0	4	·
O=C(NCc1ccc2c(c1)OCO2)c1nc(S(=O)(=O)Cc2ccccc2)ncc1Cl	2	2	13	55*	43	39	26
COc1ccc(NC(=O)Nc2cccc3c2O[C@H](CN(C)C(=O)NC(C)C)[C@@H](C)CN([C@H](C)CO)C3=O)cc1	·	7	10	6	1	0	·
COC(=O)c1ccccc1NC(=O)CCCCCn1nnc2ccccc2c1=O	19	-14	22	15	31	8	·
Cc1sc(NC(=O)C2=COCCO2)nc1-c1ccc(Cl)cc1	·	·	35	9	7	2	·
CC1Cc2ccccc2N1C(=O)CN1CCN(S(=O)(=O)c2cccs2)CC1 (centres undefined)	·	1	11	48*	36	11	21
O=C1CC(c2cccs2)Sc2nc3ccccc3n21 (centres undefined)	-3	1	-7	26	39	29	·
CCN(Cc1ccccc1)C(=O)C1CCN(c2ncnc3c2nc2n3CCCCC2)CC1	12	2	6	18	14	8	·
COc1ccc(/C=C/C(=O)CCC(=O)O)cc1	3	0	11	1	-1	1	·
COc1cc(/C=C(\C#N)C(=O)Nc2ccccc2C(=O)O)cc(Cl)c1OC	6	5	17	19	26	17	·
COc1cc(CN2CCC(n3nccc3NC(=O)CCCc3ccccc3)CC2)ccc1F	22	6	3	-1	12	4	·
Clc1ccc2c(c1)c1ccccc1n2CN1CCOCC1	6	7	27	54*	40	23	25
Cc1ccc(C(=O)c2oc3nc(C)cc(C)c3c2N)cc1	1	36	31	11	18	14	·
COc1cc(/C=N/N=C2/C(=O)Nc3ccccc32)cc(OC)c1O	19	-2	-9	44*	43	36	52*
CC(=O)c1cc(C#N)c(Oc2ccc(Cl)cc2Cl)nc1C	·	·	16	12	3	-10	·
COC(=O)c1ccc(/C=C/C(=O)OCC(=O)Nc2cc(C)on2)cc1	·	-18	25	8	0	1	·
O=C(CCNC(=O)C1CCN(S(=O)(=O)c2ccc(F)cc2)CC1)NCc1ccccc1	7	2	-3	12	8	5	·
O=C(Nc1cccc(-c2nc3cccnc3s2)c1)c1ccco1	4	-43	33	-63	47	4	·
Cc1ccccc1NC(=O)C(=Cc1ccc(C(=O)O)cc1)C(=O)Nc1ccccc1C	4	18	·	·	·	·	·
Cc1cc(C)c(S(=O)(=O)Oc2ccccc2[N+](=O)[O-])c(C)c1	·	-18	·	·	·	·	·
CCOc1ccc(-n2cc(-c3ccccc3)c3c(N4CCOCC4)ncnc32)cc1	13	-1	-2	35	20	4	·
Cc1cc(C)n(-c2nnc(NC34CC5CC(CC(C5)C3)C4)nn2)n1	23	-45	2	57*	47	29	42*
SMILES	NALP1 inh	PfHsp90 yeast 2	NALP3 yeast inh	tim10-1 inh	tim23-1 inh	TIM10 inh	tim10-1 confirm
COc1cccc(N2[C@@H](CC(C)=O)c3ccc(/C=C/C(C)=O)cc3S2(=O)=O)c1	·	·	11	44*	33	34	34*
COc1ccc(/C=C(\C#N)c2n[nH]c(Cn3cncn3)n2)cc1	4	2	17	11	4	4	·
O=[N+]([O-])c1ccccc1N/N=C/c1c[nH]c2ccccc12	-7	10	37	69*	33	33	57*
Cc1sc2ncnc(N/N=C/c3cccc(O)c3)c2c1C	24	4	15	-10	-24	13	·
O=C(Nc1ccc(F)cc1)C1CC2CCC1C2 (centres undefined)	-4	-8	21	19	17	-3	·
COC(=O)c1ccc2nc(NC(=O)C3CCCCC3)sc2c1	2	5	18	13	5	-2	·
CCN(Cc1ccccc1)S(=O)(=O)c1ccc(C(=O)N(CCCN(C)C)c2nc3cc4c(cc3s2)OCCO4)cc1	·	-9	23	46*	8	-61	4
CN(CC(=O)Nc1ccc(F)c(F)c1)S(=O)(=O)c1cccc2cccnc12	10	15	14	10	12	16	·
CCOC(=O)c1c2ccccc2[n+]([O-])n1CCO	·	6	7	-4	1	-8	·
CC(C)NC(=O)c1ccc(-c2ccccc2C(F)(F)F)o1	7	-29	45	26	30	18	·
Cc1ccc(-n2c(Cc3ccccc3)n[nH]c2=S)cc1	1	·	14	40*	5	8	20
Cc1cc(C)nc(NC(=S)Nc2cccc(F)c2)c1	13	19	21	40*	25	-7	-36
Cc1ccc(S(=O)(=O)N2CCN(C(=O)c3cc4c(s3)CCCC4)CC2)c(C)c1	·	12	7	22	33	18	·
CC(C)Nc1ncnc2c1cnn2Cc1ccc(Cl)cc1	16	-3	12	43*	23	16	16
CCN(CC)CCCCN1c2ccccc2Sc2ccccc21	27	19	25	41*	14	12	27
CCOC(=O)C1=C(CSc2nc(C)ccc2C#N)OC(N)=C(C#N)C1c1cccc(OC)c1OC (centres undefined)	7	-13	24	45*	25	39	45*
CCn1c(N2CCN(S(=O)(=O)c3ccccc3C(F)(F)F)CC2)nc2ccccc21	8	·	2	36	35	23	·
COc1ccccc1/C=C1\SC(=S)N(NS(=O)(=O)c2ccc(C)cc2)C1=O	-3	-2	-28	44*	40	17	18
Cn1c(CC(=O)Nc2ccc(Cl)c(Cl)c2)n[nH]c1=S	0	5	12	-2	1	-5	·
CCOC(=O)c1ccc(NC(=O)c2nc[nH]c2C(=O)N[C@@H](C)C(=O)OC(C)(C)C)cc1	·	28	14	22	31	0	·
COc1ccc2nc(NC(=O)c3cc(C)oc3C)sc2c1	7	42	9	30	34	28	·
